Sampled rows, rich in hits. Any-hit rate of the full collection: about 5.9%.
GLP1R cytotox: cytotoxicity in counter-screen for GLP-1R inverse agonists; HEK293 cAMP-luciferase reporter cells, luminescence, 24 h; Potency, µM (titrated, usually from 38.3 µM), usual class: inhibitors; 410,000 compounds, 0.13% hits; AID 624418;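 note: loss of luciferase light is scored as toxicity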
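Compound-treated cells are incubated 24 hr at 37 deg C under 5% CO2 after a 12 hour attachment period, then luciferase detection reagent is added and luminescence is measured following 12 min at room temperature; lowered signal indicates toxicity.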
RORgamma inh: ROR gamma (mouse) transcription inhibition | Potency, µM (series often up to 53.6 µM), actives largely listed as inhibitors | Drosophila S2 Gal4-RORgamma UAS-luciferase reporter, 20 h | 310,000 compounds, 5.4% hits | AID 2551 | P51450; note: nearly all actives have a fitted effect of over 60% in size
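Read-out: Photinus luciferase luminescence; inhibitors lower reporter signal. Insect Schneider cells with Gal4-ROR gamma fusion under metallothionein promoter, UAS reporter; 700 uM final copper sulfate induction, 20 hr, ambient temperature.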
VP16 counter: inhibits Gal4-VP16 luciferase reporter, ROR gamma counter-screen | 310,000 compounds, 3.5% hits | Drosophila S2 Gal4-VP16 UAS-luciferase, luminescence, 20 h | AID 2546 | Potency, µM (doses to about 53.6 µM), most hits filed as inhibitors;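 note: Gal4-VP16 expression switched on by copper sulfate through the metallothionein promoter; nearly all actives have a fitted effect of over 50% in size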
GLP-1R inv ag: inverse agonists of human GLP-1 receptor | 410,000 compounds, 1.6% hits | P43220 | AID 624417 | Potency, µM (series often up to 38.3 µM), hits mostly inhibitors | HEK293 GLP-1R CRE-luciferase, luminescence, 24 h; GLP-1R form is constitutively active; note: nearly all actives have a fitted effect of over 55% in size
Target sequence (P43220 whole entry, looked up): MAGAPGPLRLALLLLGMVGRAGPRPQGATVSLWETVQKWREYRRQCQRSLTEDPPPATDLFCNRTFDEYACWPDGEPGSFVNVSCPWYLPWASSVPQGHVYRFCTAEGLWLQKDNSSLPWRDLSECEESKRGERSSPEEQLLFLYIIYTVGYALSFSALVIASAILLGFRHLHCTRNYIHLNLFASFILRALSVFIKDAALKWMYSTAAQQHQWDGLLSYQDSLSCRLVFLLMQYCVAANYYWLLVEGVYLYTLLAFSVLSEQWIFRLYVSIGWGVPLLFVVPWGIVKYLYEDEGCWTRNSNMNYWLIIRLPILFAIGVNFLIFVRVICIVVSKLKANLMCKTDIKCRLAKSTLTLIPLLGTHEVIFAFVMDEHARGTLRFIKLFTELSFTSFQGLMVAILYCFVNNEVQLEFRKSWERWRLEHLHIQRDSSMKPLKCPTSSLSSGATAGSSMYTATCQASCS
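Assay principle: reduced luminescence from a cAMP-responsive reporter in HEK293 cells co-expressing a constitutively active GLP-1R. Conditions: 24 hr compound incubation, 37 deg C, 5% CO2.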
GLP-1R agonist: GLP-1 receptor (human) agonism; P43220; Potency, µM (top dose mostly 45.6 µM), hits mostly activators; HEK293 GLP-1R CRE-luciferase, luminescence, 4-6 h; cells express a hypersensitive GLP-1R form; AID 624172; 380,000 compounds, 0.007% hits
Numbers stand for hits; i = inactive; ? = inconclusive; nt = no result given; [ ] = another dose, or the depositor's remark. Calls come from the whole dose curve; as a rule, active = well fitted curve in the direction sought with a large enough effect; inconclusive = small, poorly fitted or top-dose-only effect, or another doubt; inactive = no such curve, though single readings can be large; an effect the other way counts as inactive or inconclusive.

SMILES | GLP1R cytotox | RORgamma inh | VP16 counter | GLP-1R inv ag | GLP-1R agonist
C/C(=N\NC(=S)NCCc1ccccc1)c1ccc(O)cc1O | ? | ? | ? | ? | i
O=C(CNc1cccc(S(=O)(=O)N2CCCC2)c1)Nc1ccc(C(F)(F)F)cc1 | i | nt | nt | 10µM | i
O=C(O)c1ccc(/C=N/Nc2ccc(F)cc2F)cc1 | i | 12.6µM | ? | ? | i
N#CC1=C(SCC(=O)NC23CC4CC(CC(C4)C2)C3)NC(=O)C(C#N)C12CCCCC2 (configuration not stated) | ? | ? | 16µM | ? | i
S=c1[nH]c(-c2ccc(Br)cc2)cn1CCc1ccccc1 | i | 6.31µM | i[10 µM] | i | i
CCOC(=O)c1ccc(NC(=O)CC2C(=O)OCCN2CC)cc1 (configuration not stated) | i | ? | ? | i | i
Cc1cccc2nc(CSc3nc4ccccc4o3)cn12 | i | 18µM | ? | i | i
COc1ccc(C(=O)c2cn(CC(=O)Nc3cc(C)ccc3C)c3nc(C)ccc3c2=O)cc1 | i | nt | nt | i | nt
CC(C)[C@H](NC(=O)OC(C)(C)C)c1cc(C(=O)NCCc2c[nH]c3ccccc23)c(N)s1 | i | nt | nt | i | nt
Cc1ccc2occ(CC(=O)N(Cc3ccc(C(C)C)cc3)C3CCS(=O)(=O)C3)c2c1 (configuration not stated) | i | nt | nt | ? | nt
CCCCCC(=O)N(O)C1CC(=O)N(c2ccccc2)C1=O (configuration not stated) | i | 16µM | 7.1µM | i | i
Cc1csc(NC(=O)c2ccc(N3CCCC3=O)cc2)n1 | i | 2.5µM | ? | 2.2µM | i
O=C(/C=C/c1ccccc1)NC(=S)Nc1ccccc1 | ? | ? | 2µM | ? | i
CCOC(=O)Cc1csc(NC(=O)CSc2nnc(-c3ccc(F)cc3)o2)n1 | i | 4µM | ? | i | i
O=C(CNc1cccc(S(=O)(=O)N2CCCCCC2)c1)Nc1cccc([N+](=O)[O-])c1 | ? | nt | nt | 7.08µM | i
N/C(=N\OC(=O)CCC1CCCCC1)c1ccc([N+](=O)[O-])cc1 | i | i | i | i | i
Cc1ccsc1C(=O)N1CCCC(CO)(Cc2ccccc2)C1 (configuration not stated) | i | ? | i | i | i
CCOC(=O)C1CCN(C(=O)CSc2n[nH]c(-c3ccccc3Cl)n2)CC1 | i | nt | nt | i | nt
CC(=O)NS(=O)(=O)c1ccc(NC(=O)c2ccc3c(c2)OCO3)cc1 | i | 20µM | i | i | i
CC(=O)Nc1ccc(N(C(=O)c2ccco2)C(C(=O)NC2CCCC2)c2ccc(N(C)C)cc2)cc1 (configuration not stated) | i | 10µM | i | i | i
COC(=O)NC(C(=O)OC)(C(=O)OC)c1ccccc1 | nt | i | i | nt | nt
CCOc1ccc(NC(=O)CN2CCCC2c2cccs2)cc1S(=O)(=O)N1CCCCC1 (configuration not stated) | ? | nt | nt | ? | i
CCNc1ncc2ncc(=O)n(CCOC)c2n1 | nt | i | i | nt | nt
COC(=O)[C@@H]1CC[C@H](C)[C@@H](c2ccc(C)cc2)N1C(=O)c1ccc(/C=N\O[C@@H](C)c2cc(-c3c(C)cc(C)cc3C)no2)cc1 | nt | i[10 µM] | i[10 µM] | nt | nt
CCOC(=O)c1cccc(Nc2ncnc3ccc(C)cc23)c1 | i | ? | i | 11µM | i
SMILES | GLP1R cytotox | RORgamma inh | VP16 counter | GLP-1R inv ag | GLP-1R agonist
Cc1ccc2nc(/C(C#N)=C/c3ccc(-c4ccccc4C(=O)O)o3)[nH]c2c1 | i | i | i | i | i
O=C(Oc1cccc2cccnc12)c1ccc(Br)o1 | i | 11µM | ? | i | i
CCc1ccccc1Nc1ncnc2c1cnn2-c1ccc(Cl)cc1 | i | nt | nt | ? | nt
Clc1ccc(C(c2cccs2)N2CCNCC2)cc1 (configuration not stated) | i | nt | nt | 4.47µM | i
Cc1ccccc1CNC(=O)Cn1ncn2nc(-c3cccs3)cc2c1=O | i | nt | nt | i | nt
COc1ccc([N+](=O)[O-])cc1NC(=S)NC(NC(=O)C(c1ccccc1)c1ccccc1)C(Cl)(Cl)Cl (configuration not stated) | ? | i | i | 2.5µM | i
Cc1cccc(C)c1NC(=S)N(CCN(C)C)Cc1cccs1 | i | 10µM | i | ? | i
O=C(Nc1nc(-c2ccccc2Cl)cs1)c1cccnc1 | i | i | i | i | i
CCc1cc(C(=O)Nc2ncccc2O)sc1C | i | 7.9µM | 10µM | ? | i
COC(=O)c1ccc(Nc2ncnc3c2nc2n3CCCC2)cc1 | i | nt | nt | i | nt
CC(=O)n1cc(C(C[N+](=O)[O-])SCCN)c2ccccc21 (configuration not stated) | ? | 12.6µM | ? | i | i
COc1ccc(CNC(=O)CCCc2cn(C)c3ccccc23)c(OC)c1 | i | nt | nt | ? | nt
CCOc1ccc(C2NC(=O)C(C#N)=C(S)N2c2cccc(C)c2)cc1OC (configuration not stated) | i | i | i | i | i
O=C1OCCN1C(=O)[C@H]1[C@H](c2ccc([N+](=O)[O-])cc2)C(c2cccc(Cl)c2)=NN1c1ccc(Br)cc1 | i | i | i | ? | i
CC1(C(=O)NCc2cccc(C(F)(F)F)c2)CCN1CCc1ccccc1 (configuration not stated) | i | nt | nt | ? | i
COc1ccc(C(=O)Oc2cccc(/C=N/NC(N)=S)c2)cc1 | ? | 16µM | 10µM | ? | i
Cc1onc(-c2ccccc2)c1C(=O)NC(=S)NNC(=O)c1ccc(O)cc1O | i | ? | i | ? | i
CCCOc1ccc(NC(=O)c2c(-c3ccccc3)noc2C)cc1 | ? | i | i | i | i
N/C(CCS(=O)(=O)c1ccc(Cl)cc1)=N\OC(=O)c1ccccc1C(F)(F)F | 10µM | i | ? | ? | i
C=CCNC(=S)Nc1sc2c(c1C#N)CCCC2 | i[7.66 µM] | 11µM | i | i[7.66 µM] | i
O=C(Cc1csc(Nc2nc(=S)[nH]c3ccccc23)n1)NCc1cccc(Cl)c1 | i | 6.3µM | ? | i | i
Cc1ccc(-c2cn3c(n2)CCCC3)cc1 | ? | 8.91µM | ? | ? | i
Cc1ccc(-c2noc(-c3cc(-c4ccc(F)cc4)n[nH]3)n2)cc1 | i | nt | nt | i | nt
O=S(=O)(Nc1nc2ccccc2s1)c1ccc(Cl)s1 | i | i | i | i | i
CCOc1cc(NC(=S)NCCCOC)c(OCC)cc1NC(=O)c1cccs1 | i | 14.1µM | ? | i | i
CCCCNC(=O)CCCn1c(=O)c2ccccc2n(Cc2cccc(Cl)c2)c1=O | i | nt | nt | i | i
Cc1ccc(CNC(=O)CC(C)CC2=NS(=O)(=O)c3ccccc3N2)cc1 (configuration not stated) | i | nt | nt | i | nt
CC/C(O)=C(\C#N)c1nnc2n1CCCCC2 | i | 13µM | ? | i | i
O=C(NNc1nc(Nc2ccccc2)nc(N2CCOCC2)n1)Nc1ccc(Cl)cc1 | i | 1.8µM | 5.6µM | ? | i
Cc1ccc(C)c2nc3sc(C(=O)N4CCOCC4)c(N)c3cc12 | i | i | i | ? | i

Compound activity: PubChem BioAssay, National Center for Advancing Translational Sciences (NCATS)
